Each structure is given as a SMILES string. In all, about 2,100 compounds went through this assay and about 770 (37%) were called active. The list shows a part of the results. Unmarked numbers belong to inactive results.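 Rule for the calls: active = by-eye trace score of 1 for enhancers or -1 for inhibitors, so actives lie on both sides (some results past the limit were not filed as active); inactive = score 0, or 3 fluorescent, or 4 baseline rise.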

For the experiment, the target named is G protein-activated inward rectifier potassium channel 2 (Homo sapiens) + G protein-activated inward rectifier potassium channel 1 (Homo sapiens) (UniProt P48051+P48549). Briefly: GIRK1/2 thallium flux modulators, retest, confirmation, cell-based, HEK293 rmGlu8/hGIRK1/2, FluoZin-2 (AID 623911). The following applies: HEK293 rmGlu8/hGIRK1/2, thallium flux FluoZin-2; actives lie on both sides; glutamate co-added at its EC20 level.
Chain of G protein-activated inward rectifier potassium channel 2 (Homo sapiens) + G protein-activated inward rectifier potassium channel 1 (Homo sapiens) (P48051 whole entry, looked up): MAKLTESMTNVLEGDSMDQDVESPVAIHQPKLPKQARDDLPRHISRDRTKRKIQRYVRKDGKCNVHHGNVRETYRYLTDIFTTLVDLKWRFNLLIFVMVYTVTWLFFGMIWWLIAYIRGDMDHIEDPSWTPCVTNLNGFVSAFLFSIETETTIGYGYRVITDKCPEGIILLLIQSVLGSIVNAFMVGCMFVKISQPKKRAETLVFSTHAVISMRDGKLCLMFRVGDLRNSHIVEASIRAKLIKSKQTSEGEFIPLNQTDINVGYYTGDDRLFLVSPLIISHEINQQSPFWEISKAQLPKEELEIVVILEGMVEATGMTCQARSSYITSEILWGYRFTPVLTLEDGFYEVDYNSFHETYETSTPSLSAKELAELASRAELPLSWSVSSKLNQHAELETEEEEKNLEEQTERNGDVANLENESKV
Chain of G protein-activated inward rectifier potassium channel 2 (Homo sapiens) + G protein-activated inward rectifier potassium channel 1 (Homo sapiens) (P48549 whole entry, looked up): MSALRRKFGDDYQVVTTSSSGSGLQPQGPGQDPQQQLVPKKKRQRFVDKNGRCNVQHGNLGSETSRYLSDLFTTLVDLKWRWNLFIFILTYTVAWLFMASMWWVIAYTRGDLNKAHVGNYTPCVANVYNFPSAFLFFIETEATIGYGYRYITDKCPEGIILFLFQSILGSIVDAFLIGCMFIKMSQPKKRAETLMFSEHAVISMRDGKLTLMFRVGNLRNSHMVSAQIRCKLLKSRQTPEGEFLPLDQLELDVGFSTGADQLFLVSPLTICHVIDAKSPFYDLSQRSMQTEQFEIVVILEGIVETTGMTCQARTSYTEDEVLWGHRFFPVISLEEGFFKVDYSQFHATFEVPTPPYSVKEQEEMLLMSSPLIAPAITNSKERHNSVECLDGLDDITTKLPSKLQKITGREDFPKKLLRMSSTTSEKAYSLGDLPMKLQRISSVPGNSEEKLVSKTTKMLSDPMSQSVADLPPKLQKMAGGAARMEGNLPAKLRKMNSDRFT
Regarding `CCOc1ccc(Nc2ncnc(N)n2)cc1`, the manual score was 1.5.

On to `CCOC(=O)c1ccccc1NC(=O)CSc1nnc(COc2ccccc2)n1CC`, for which the manual score is -0.5.

For `O=C(NC(=S)N1CCN(c2c(Cl)cccc2[N+](=O)[O-])CC1)c1cccs1`, the manual score is 1 (active).

On to `Cc1cc(C(F)(F)F)c2c(=O)[nH]c(=O)n(Cc3ccccc3)c2n1`, for which the manual score is 0.

Turning to `O=C(NC(=S)Nc1ccccc1)c1csnn1`, the manual score was 1 (active).

For `CCCc1nc2ccccc2c(=O)n1/N=C/c1c(C)[nH]n(-c2ccc(C)cc2)c1=O`, the manual score is 1 (active).

With `S=C(Nc1cccc(Cl)c1)Nc1ccccc1Oc1ccccc1`, the manual score is 1 (active).

`Cc1ccc(CN2C3=NCCCN3c3ccccc32)cc1`: the manual score was -1 (active).

For `COc1ccc2nc(N3C(=O)/C(=C/c4ccccc4)NC3=S)sc2c1`, the manual score was 1 (active).

In the case of `Cc1cccc(C)c1NC1=NC(=S)N(c2ccc(N(C)C)cc2)C1(C)C`, the manual score is 0.

For `CC(C)Cc1nnc(NC(=O)CSc2nc(=O)cc(N)n2-c2ccccc2)s1`, the manual score was 0.

For `CCN(C(=O)COc1cc(=O)n(CC)c2ccccc12)c1cc(Cl)ccc1OC`, the manual score is -0.5.

Consider `O=c1c2cc(Cl)ccc2[nH]c(=S)n1Cc1cccs1`, for which the manual score is 0.

As to `Cn1c(-c2sc3ccccc3c2Cl)n[nH]c1=S`, the manual score is 0.

Turning to `Cc1ccc(NC(=S)N=Nc2c(O)n(C)c3ccc(S(=O)(=O)N4CCOCC4)cc23)cc1`, the manual score was 0.

For `CCOC(=O)C1(C(C)(C)CC)CC(CSc2nc3ccccc3[nH]2)OC1=O` (stereo not given), the manual score is -1 (active).

As for `Cc1[nH]c2ccccc2c1CN1CCc2ccccc2C1`, the manual score was 0.

Take `CCCOc1ccc(NCC(=O)Nc2ccc(C)cc2C)cc1`: the manual score is 0.

`Cc1ccc(N2CC(C(=O)N/N=C/c3sccc3C)CC2=O)cc1` (stereo not given): the manual score was 0.5.

Consider `CCc1cc(C(N)=O)c(NC(=O)c2ccc(OC)cc2)s1`, for which the manual score was 0.

As to `COc1ccc(C2C(C(N)=O)=C(C)Nc3nc(-c4cccc(Cl)c4)nn32)cc1OC` (stereo not given), the manual score was 0.

For the compound `COc1cccc(CNc2nc3ccccc3n2CCN2CCCCC2)c1OC`, the manual score was -1 (active).

As to `O=S(=O)(Nc1cc(Cl)ccc1N1CCCCC1)c1cccs1`, the manual score is -1 (active).

For the compound `COc1ccc2c(-c3ccccc3)cc(SCC(=O)N(C)C3CCS(=O)(=O)C3)nc2c1` (stereo not given), the manual score is 0.

With `Cc1ccc(-n2nnnc2-c2nc3ccccc3s2)cc1`, the manual score was 0.

As for `COc1ccc2nc(/N=C/c3c(C)[nH]n(-c4ccc(C)cc4)c3=O)sc2c1`, the manual score was 1 (active).

Consider `COc1ccc(/C=C/C(=O)c2cc(Br)ccc(=O)c2O)cc1`, for which the manual score is 1 (active).

On to `N#C/C(=C/c1ccc(N2CCOCC2)o1)c1nc2ccccc2[nH]1`, for which the manual score was 3.

`O=C(NC(=S)Nc1ccccc1Cl)c1csnn1`: the manual score is 1 (active).

As to `COc1cccc(C(=O)NC(=S)Nc2ccc3c4c(cccc24)CC3)c1`, the manual score was 0.

In the case of `Cc1oc(-c2ccccc2)nc1CS(=O)CC(=O)O` (stereo not given), the manual score is 1 (active).

Regarding `CCC(C)n1c(=S)[nH]c2c(sc3ccc([N+](=O)[O-])cc32)c1=O` (stereo not given), the manual score is 1 (active).

Take `CCc1ccc2c(c1)C1(NN=C(c3cccc4ccccc34)S1)C(=O)N2` (stereo not given): the manual score is 0.

With `COc1ccc(CNC(=O)CSCc2ccccc2Cl)cc1`, the manual score was 0.

Take `Brc1ccccc1-c1nnc2sc(-c3ccc4c(c3)OCCO4)nn12`: the manual score was -1 (active).

Regarding `CC1CCCCN1CCCn1c(=S)[nH]c2ccccc2c1=O` (stereo not given), the manual score was 0.

In the case of `CCC(C)(C)n1nnnc1C(c1ccccn1)N1CCCCC1` (stereo not given), the manual score is 0.

With `CCN(CC)c1ccc2cc(C(=O)NNC(=O)c3ccc(S(=O)(=O)N4CCCCC4)cc3)c(=O)oc2c1`, the manual score is 0.

Turning to `Cc1ccc(OCC(=O)N/N=C\c2ccc(-c3cccc(C(=O)O)c3)o2)c(C)c1`, the manual score is 0.

Take `COc1cc2c(cc1NC(=O)COc1ccccc1OC)oc1ccccc12`: the manual score is 0.

For `Cc1oc(-c2ccccc2F)nc1CS(=O)(=O)CC(=O)NCCN(C)C1CCCCC1`, the manual score was -1 (active).

As to `CC(C)N(Cc1nc(-c2ccccc2)no1)C(=O)CSc1ccccc1`, the manual score was 0.

Regarding `CCCCCCc1cc2cc(C(=O)NC)c(=N)oc2cc1O`, the manual score is 3.

As for `O=C(NNc1ccccc1Br)C(=O)n1ccc2ccccc21`, the manual score was 0.

With `C=CCn1c(-c2cccs2)nc2ccccc21`, the manual score was 0.

Take `CN(c1ccccc1C(=O)Nc1ccccc1C(=O)NCc1ccco1)S(C)(=O)=O`: the manual score was 0.

In the case of `O=C1CCC(/C=C/c2ccccc2)=NN1Cc1ccc(Cl)c(Cl)c1`, the manual score was 0.

On to `CCN(C(=O)CSc1nc2ccccc2n1CCc1ccccc1)C1CCS(=O)(=O)C1` (stereo not given), for which the manual score was 0.

As to `C=CCOc1cccc(C2/C(=C(/O)c3ccc(C)cc3)C(=O)C(=O)N2CCN2CCOCC2)c1` (stereo not given), the manual score was 0.

Regarding `Cc1ccc(NC(=O)Cc2c(Cl)cccc2Cl)cc1S(=O)(=O)N(C)C`, the manual score was 1 (active).

Regarding `Clc1ccc(OCCn2ccnc2)c(Cl)c1`, the manual score is 0.

Turning to `CCOn1c(=O)c(-c2cccs2)[n+]([O-])c2ccccc21`, the manual score was 3.

Take `CCOC(=O)c1c(CNCCN(CC)CC)n(C)c2cc(Br)c(OC)cc12`: the manual score was -1 (active).

With `CCn1c(O)c(N=NC2=NC(=O)CS2)c2cc(C)ccc21`, the manual score is 0.

`CN(CCC#N)C(=O)CSc1ncnc2sc(-c3ccccc3)cc12`: the manual score is 0.

Consider `CC(C)CCNC(=O)C(C)N(Cc1ccc(F)cc1)C(=O)c1ccc(CN2CCCCC2)o1` (stereo not given), for which the manual score was -1 (active).

Turning to `COC(=O)[C@H](CC(C)C)NC(=O)Nc1ccc2c(c1)OCCO2`, the manual score was 0.

Consider `CCNC(=S)Nc1nc2c(cc1C(=O)OCC)CCCC2`, for which the manual score was 1 (active).

Take `COc1cccc2sc(Nc3nnc(-c4cccs4)o3)nc12`: the manual score is 1 (active).

Turning to `O=C(c1ccc(CS(=O)(=O)c2ccc(Br)cc2)o1)N1CCN(c2ncccn2)CC1`, the manual score was 0.

On to `O=C(NC(=S)NCC1COc2ccccc2O1)c1ccccc1` (stereo not given), for which the manual score is 0.

In the case of `CCN(CC)C(=S)NC(=O)c1ccc(Cl)cc1Cl`, the manual score is 1 (active).

Turning to `CCCCCC/C(C)=C1/SC(=S)NC1=O`, the manual score was 1 (active).

Regarding `CCOC(=O)N1CCN(C(=O)CSc2ncnc3ccccc23)CC1`, the manual score was 0.

For the compound `CCOC(=O)C1=NN(C(=O)c2ccccc2)C(O)(c2ccc(C)cc2)C1` (stereo not given), the manual score was 1 (active).

For the compound `COc1ccc(Nc2nnc(Cc3ccccc3)c(=O)[nH]2)c(OC)c1`, the manual score is 1 (active).

In the case of `NC(=O)c1ccc(Cc2ncc(C(F)(F)F)cc2Cl)s1`, the manual score is 0.

On to `O=C(NN=C(Cc1ccccc1)Cc1ccccc1)c1ccc(F)cc1`, for which the manual score is 1 (active).

Take `S=C(Nc1ccc(Cl)cc1Cl)Nc1ccccc1Oc1ccccc1`: the manual score is 0.

For `Cc1ccc(NC(=O)C(c2ccccc2)C2CCCC2)cc1` (stereo not given), the manual score is 0.

Values taken from PubChem BioAssay AID623911 (Vanderbilt High Throughput Screening Facility, 2012).
